# Laboratory results as given in PubChem BioAssay AID435003 (Sanford-Burnham Center for Chemical Genomics, 2010).
# The whole screen tested about 330,000 compounds, of which about 1,700 (0.52%) were called active. Many of the other results were omitted from the sample, so actives are more common in it than they were. Values without a mark were called inactive. Cut-off read from the data, not from the text of the source: active = inhibition above about 50%; inactive = the rest.
# Experiment: lowers stimulated NF-kB reporter luminescence – cell-based, uHTS, TCR NF-kB activation inhibitor project, primary screen (AID 435003)
# Conditions: Jurkat, PMA/ionomycin-induced NF-kB luciferase reporter, at 4 µM, stronger effect = higher value
row,SMILES,inhibition
1,Cc1ccc(OCCNC(=O)CN2C(=O)NC3(CCCC3)C2=O)cc1,7.61%
2,O=C(CSc1ncnc2scc(-c3ccccc3)c12)NCc1ccc2c(c1)OCO2,1.29%
3,CCN(CC)CCn1cnc2c1c(=O)[nH]c(=O)n2Cc1ccccc1,-2.97%
4,Cc1ccc(NC(=O)NNC(=O)c2sccc2-n2cccc2)cc1,6.7%
5,N/C(=N\OC(=O)Cc1ccccc1[N+](=O)[O-])c1ccc(Br)cc1,1.58%
6,CC1=C(C(=O)NC2CC(C)(C)Cc3c2cnn3-c2ccc(C)cc2)OCCO1 (stereo not drawn),4.55%
7,CN(C)C(CNC(=O)c1ccc(S(=O)(=O)NCc2ccco2)cc1)c1ccccc1 (stereo not drawn),-19.3%
8,O=C(Nc1ccc(Br)cc1F)C1CC(=O)N(C2CCCCC2)C1 (stereo not drawn),-3.7%
9,NC(N)=N/N=C/c1ccc(OCc2ccc(Cl)cc2Cl)cc1,59% (active)
10,C=CCn1c(SCC(=O)NCCCO)nc2sc3c(c2c1=O)CCC3,6.01%
11,O=C(NCCC1CCCCN1S(=O)(=O)c1ccc(F)cc1)C(=O)NC1CC1 (stereo not drawn),2.56%
12,CSc1ccc(NC(=O)N2CC(C)OC(C)C2)cc1 (stereo not drawn),21.7%
13,CCOCCCn1c(NN)nc2ccccc2c1=O,-7.49%
14,Cc1ccsc1-c1nc(CSCC(=O)NCCN2CCCC2)c(C)o1,-7.15%
15,O=C(CSc1nnc(Nc2ccccc2F)s1)NC1CCCC1,-19.9%
16,COc1ccccc1C1CCN(c2ccc([N+](=O)[O-])cn2)CC1,1.45%
17,COc1ccccc1N1CCN(C(=O)c2cc(=O)c3cc(C)ccc3o2)CC1,19.9%
18,O=C(O)CCCCCNc1ncnc2ccc(Br)cc12,5.8%
19,COC(=O)c1sccc1NC(=S)Nc1ccc(C)cc1,-16.1%
20,COc1cc2c(cc1OC)CN(C(=O)c1ccc(S(=O)(=O)N3CCCCCC3)cc1)CC2,12.2%
21,Nc1nonc1-c1nc2ccccc2n1Cc1ccc(F)cc1,1.66%
22,CC(C)n1cnc2c(Nc3cccc(Cl)c3)nc(N(CCO)CCCO)nc21,-12%

row,SMILES,inhibition
1,O=C(Nc1ccccc1C(=O)N1CCOCC1)c1ccc(CSc2ccccc2)cc1,-0.886%
2,COc1ccc(NC(=O)C(CC(C)C)NS(=O)(=O)c2ccc3c(c2)CCN3C(C)=O)cc1OC (stereo not drawn),-14%
3,CCOc1[nH]n(-c2ccc(Cl)cc2)c(=O)c1C=Nc1ccc(O)cc1,56.7% (active)
4,Clc1cccc(Cl)c1OCCOCCNCc1ccccc1,61.5% (active)
5,O=C(NNC(=O)C1CCCC1)c1ccc(F)cc1,-13.7%
6,CCCNC(=O)OC[C@H]1O[C@H](CCO/N=C/[C@@H](NS(=O)(=O)c2ccc(C)cc2)[C@H](C)/C=C/CC(=O)OC)C=C[C@@H]1Oc1ccc(OC)cc1,8.93%
7,CCOc1ccccc1-c1nc(CN2CCC(C(=O)N3CCOCC3)CC2)c(C)o1,1.89%
8,O=[N+]([O-])c1ccccc1S(=O)(=O)Nc1cccc2cccnc12,70.3% (active)
9,CCCCC(=O)Nc1ccc2c(c1)C(=O)NC2=O,7.09%
10,CCCOc1ccc(C2NC(=O)NC(c3ccccc3)=C2C(C)=O)cc1OCC (stereo not drawn),2.86%
11,O=C1Oc2ccccc2C(=O)/C1=C/c1ccccc1O,8.95%
12,O=C(NCc1ccc2c(c1)OCO2)c1cc([N+](=O)[O-])ccc1N1CCOCC1,60.2% (active)
13,CCOc1ccc2[nH]c3nc(SCC(=O)NC4CCCC4)nnc3c2c1,59% (active)
14,CC1(C)CC(N2CCN(C(c3ccccc3)c3ccccc3)CC2)=CC(=[N+]2CCCCC2)C1,83.2% (active)
15,Cc1ccc(-n2c(=O)cc(N3CCN(Cc4ccccc4)CC3)[nH]c2=O)cc1,1.04%
16,Brc1ccc2ncnc(NCc3cccnc3)c2c1,28.6%
17,COc1ccc(C(=O)NC2CCCc3c2cnn3-c2cccc(C)c2C)c(OC)n1 (stereo not drawn),29.1%
18,c1ccc(-n2cccc2)c(N2CCCCC2)c1,6.35%
19,CCSC1=C(C#N)C(=O)n2c1cc1c2CCCC1,3.71%
20,COc1ccc(CC(=O)Nc2nc(-c3ccc(F)c(F)c3)cs2)cc1OC,55.3% (active)
21,Cc1cccc(CNS(=O)(=O)c2ccc(-c3cnc(C4CC4)o3)cc2)c1,5.99%
22,COc1ccc(NC(=O)c2nc(-n3nc(C)cc3C)ccc2Cl)cc1Cl,-8.27%

row,SMILES,inhibition
1,CC[n+]1c(C)n(-c2ccccc2)c2ccc(NC(C)=O)cc21,35.7%
2,COC(=O)C1=NN(c2ccccc2)C2C(=O)N(c3ccccc3OC)C(=O)C12 (stereo not drawn),25.7%
3,O=C(Nc1ccccc1Cl)/C(Cl)=C(\Cl)S(=O)c1ccccc1 (stereo not drawn),100% (active)
4,O=[N+]([O-])c1ccc(N2CCNCC2)cc1NCc1cccnc1,1.76%
5,COc1ccc(C)cc1NC(=O)C(OC(=O)c1cccc(S(=O)(=O)N(C)c2ccccc2)c1)c1ccccc1 (stereo not drawn),10.1%
6,CC(=O)c1ccc(N2CCN(C(=O)C3CCN(S(=O)(=O)c4ccc5c(c4)CC(C)N5C(=O)C4CC4)CC3)CC2)cc1 (stereo not drawn),-3.75%
7,COc1ccc(Nc2cc(C)nc(-n3nc(C)cc3C)n2)cc1,68.7% (active)
8,CC(C)c1ccc(S(=O)(=O)N2CCN(C(=O)c3ccc(N4CCCC4)c([N+](=O)[O-])c3)CC2)cc1,7.91%
9,C[C@H](CO)N1C[C@H](C)[C@@H](CN(C)C(=O)NC2CCCCC2)Oc2ccc(NC(=O)c3ccncc3)cc2C1=O,7.62%
10,COc1ccc(S(=O)(=O)Nc2ccc3c(c2)OCO3)cc1Cl,-1.75%
11,Cc1noc(C)c1C(=O)N(CC(=O)NC1CCCC1)Cc1ccccc1F,-8.54%
12,COC(=O)c1ccc(NC(=O)c2cc3c(CO)cnc(C)c3oc2=Nc2cccc(C(N)=O)c2)cc1,-7.55%
13,O=C(c1ccc(Cl)s1)N(Cc1nnc(-c2ccccc2Cl)o1)C1CC1,-18.3%
14,Cc1cc(N/N=C\c2ccc(Br)cc2)nc(-n2nc(C)cc2C)n1,27.2%
15,CN=c1scc(-c2cc(OC)ccc2OC)n1/N=C/c1c(C)[nH]c2ccccc12,-10.3%
16,COC(=O)C1C(=O)c2c([nH]c(C(=O)OCCSC)c2C)CC1C (stereo not drawn),-39.9%
17,Cc1ccc(CN2CCN(Cc3ccc(OCCO)cc3)CC2CCO)o1 (stereo not drawn),3.63%
18,O=C(NCc1ccc2c(c1)OCO2)c1cc(F)c(F)cc1Cl,-12%
19,COCCn1cnc2c1c(=O)n(Cc1ccc(Br)cc1)c(=O)n2Cc1ccccc1,11%
20,CSc1nc(N(C)NC(=O)c2cccc(C)c2)c2ccccc2n1,57.7% (active)
21,Cn1c(-c2ccc(C(F)(F)F)cc2)cc2onc(-c3ccccc3)c2c1=O,-242%
22,CC[C@]1(O)CC2CN(CCc3c([nH]c4ccccc34)[C@@](C(=O)OC)(c3cc4c(cc3OC)N(C=O)[C@H]3[C@@](O)(C(=O)OC)[C@H](OC(C)=O)[C@]5(CC)C=CCN6CC[C@]43[C@@H]65)C2)C1 (stereo partly drawn),71.2% (active)

row,SMILES,inhibition
1,COCCOC(=O)c1[nH]c2c(c1C)C(=O)CC(c1ccc(OC)cc1)C2 (stereo not drawn),-19.4%
2,OCCNCc1cccc(OCc2ccccc2Cl)c1,4.83%
3,Cc1ccc(O)c(NC(=S)NC(=O)COc2ccc(Br)cc2)c1,14.2%
4,COc1ccc(C(=O)/C=C/Nc2ccccn2)cc1,50.4% (active)
5,COc1cc(/C=C/C(=O)Nc2ccc(OC)c(S(=O)(=O)N3CCOCC3)c2)ccc1OCC#N,6.61%
6,CCOc1ccccc1OCCCNCc1ccccc1,-8.28%
7,CC(=O)Nc1ccc(S(=O)(=O)NCC(=O)OCC(=O)c2ccc[nH]2)cc1,2.52%
8,O=C1c2ccccc2C(Nc2ccc3c(c2)OCCO3)N1Cc1ccco1 (stereo not drawn),4.45%
9,O=C(NC(Nc1nc2ccc([N+](=O)[O-])cc2s1)(C(F)(F)F)C(F)(F)F)c1ccccc1,72.3% (active)
10,COc1ccc2cc1Oc1ccc(cc1)C[C@H]1c3cc(c(OC)cc3CCN1C)Oc1c(O)c(OC)cc3c1[C@H](C2)N(C)CC3,81.7% (active)
11,O=C(NC(=O)c1ccc(Cl)c(Cl)c1)OC1CCS(=O)(=O)C1 (stereo not drawn),2.78%
12,COc1ccccc1N1CCN(C(=O)c2cc(=O)c3cc(C)cc(C)c3o2)CC1,64.2% (active)
13,COc1ccccc1CNC(=O)c1cc(=O)c2ccccc2o1,-3.35%
14,Cc1cc(-c2ccc(C)c(S(=O)(=O)NCCCN(Cc3ccccc3)C(C)C)c2)on1,9.13%
15,CCCc1nnc(SCC(=O)Nc2ccc(C(=O)OCC)cc2)o1,-1.45%
16,COC(=O)c1ccccc1NC(=O)CN(Cc1ccccc1)S(C)(=O)=O,0.443%
17,O=S(=O)(c1ccc(Sc2nnc3ccccn23)nc1)N1CCOCC1,-12%
18,CCN(CC)CCNC(=O)c1ccc(NC(=O)c2cc(-c3ccncc3)nc3ccccc23)cc1,-38.2%
19,COc1ccccc1C1C2=C(COC2=O)Nc2cc3c(cc21)OCO3 (stereo not drawn),70.3% (active)
20,CC(N)C12CC3CC(CC(O)(C3)C1)C2 (stereo not drawn),6.68%
21,O=C1C=C(c2ccc(Cl)cc2)C(=O)N1Nc1ccccc1,13.6%
22,C[C@@H]1NC(=O)[C@@]2(C)[C@@H](c3ccccc3)[C@H]3COc4ccccc4[C@@H]3N2C1=O,7.9%
